This is part of a sample that, as a whole, favours compounds with a hit. Of some 79,000 tested, about 15% had one in any assay. The source made the active and inactive calls. Rule as the data show it: active = growth inhibition above about 70%; inactive = the rest.
Experiments:
[1] = NCI Yeast Anticancer Drug Screen. Data for the rad50 strain (AID 155);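 also: 0% = growth of vehicle-only cultures of the same strain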; details: S. cerevisiae rad50 strain growth inhibition; at 50.0 µM; active compounds read high
Method in brief: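 Readout: growth inhibition relative to vehicle-treated cultures. Compound exposure was carried out in a genetically defined yeast strain deficient in DNA damage repair.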

[2] = NCI Yeast Anticancer Drug Screen. Data for the mec2-1 strain (AID 157); details: S. cerevisiae mec2-1 strain, at 50.0 µM, active compounds read high
Method in brief: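 Yeast mec2-1 mutant treated with compound. Readout: growth inhibition vs vehicle controls.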

[3] = NCI Yeast Anticancer Drug Screen. Data for the sgs1 mgt1 strain (AID 161);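 also: 0% = growth of cultures given vehicle only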; details: S. cerevisiae sgs1 mgt1 strain, at 50.0 µM, active compounds read high
Method in brief: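 Test agents were incubated with a DNA-repair-mutant yeast strain. Growth was then read and compared against vehicle-treated controls.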

[4] = NCI Yeast Anticancer Drug Screen. Data for the cln2 rad14 strain (AID 165);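 also: 0% = growth equal to vehicle treated cultures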; details: S. cerevisiae cln2 rad14 strain, at 50.0 µM, active compounds read high
Method in brief: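 cln2 rad14 yeast strain; compound exposure; growth inhibition read vs vehicle controls.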

[5] = NCI Yeast Anticancer Drug Screen. Data for the bub3 strain (AID 167); details: S. cerevisiae bub3 mutant strain, at 50.0 µM, active compounds read high
Method in brief: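 Readout: yeast growth inhibition, expressed relative to vehicle-only wells. The test organism is a mutant strain from a panel with lesions in DNA repair or checkpoint genes.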

[6] = NCI Yeast Anticancer Drug Screen. Data for the mlh1 rad18 strain (AID 175); details: S. cerevisiae mlh1 rad18 strain growth inhibition; at 50.0 µM; active compounds read high
Method in brief: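 Yeast w/ defined DNA-repair lesions; compound exposure; growth vs vehicle controls → % inhibition.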

Measured: growth inhibition

C/C(=N\O)C1(C)CC=CCC1C(=O)O (stereo unspecified)
inactive: [1] -4.8% | [2] 4.5% | [3] 2.8% | [4] 19.2% | [5] -11.3% | [6] 1.4%

COC1/C=C\C=C(/C)C(=O)Nc2cc3nc4cccc(Br)c4oc-3c(c2=O)CC(C)CC(OC)C(O)C(C)/C=C(\C)C1OC(N)=O (stereo unspecified)
inactive: [1] 33.1% | [2] 21.8% | [3] 26.2% | [4] 21.9% | [5] 44.1% | [6] 16.5%

CCCCCCCCCCCCCCCc1cc(O)ccc1N=O
inactive: [1] -3.8% | [2] -16.5% | [3] -8.3% | [4] -3.45% | [5] -1.05% | [6] -11.7%

O=[N+]([O-])C(/C=C(\Cl)[N+](=O)[O-])=C(N1CCCCC1)N1CCCCC1
inactive: [1] 10.8% | [2] -1.8% | [3] 5.85% | [4] -5.55% | [5] 26.2% | [6] 18.1%

COc1ccc2c(c1)CCCN2C(=N)c1ccc([N+](=O)[O-])cc1
inactive: [1] -24.5% | [2] -4.1% | [3] -9.95% | [4] -52.9% | [5] 22.6% | [6] -11.5%

COc1cc(OC)c(NC2=CC(c3ccc(Cl)cc3)OC2=O)cc1Cl (stereo unspecified)
inactive: [1] 27.3% | [2] 1.85% | [3] 12.8% | [4] -3.6% | [5] 1.4% | [6] 17.8%

[O-]c1n[n+](Cc2ccc(Br)cc2)no1
inactive: [1] 6.95% | [2] 15.2% | [3] -4% | [4] 1.2% | [5] 18.4% | [6] 28.3%

CCOC(=O)C(C#N)=C1c2ccccc2Oc2ccccc21
inactive: [1] -3.7% | [2] 0.9% | [3] -2% | [4] -46% | [5] 6.95% | [6] -1.15%

CCC(C)CC(O)CC(C)C (stereo unspecified)
inactive: [1] 13.9% | [2] 8.85% | [3] 1.2% | [4] 12.7% | [5] 2.65% | [6] 13%

COc1ccccc1C(C)C
inactive: [1] -11.1% | [2] -3.8% | [3] -0.85% | [4] -21.8% | [5] -6.45% | [6] -16.2%

CCC(=O)c1c(O)c2ccccc2oc1=O
inactive: [1] -21.1% | [2] 9.45% | [3] -5.2% | [4] -4.1% | [5] 11.8% | [6] 8.1%

[C-]#[N+]C([N+]#[C-])=C(C)OCC
inactive: [1] 7.9% | [2] 5.1% | [3] -5.2% | [4] 10.8% | [5] 21.6% | [6] 2.5%

C=CCCCCCCCCC(=O)NCc1nc2ccccc2[nH]1
inactive: [1] 20.6% | [2] 21.6% | [3] 25.9% | [4] 1.15% | [5] 5.9% | [6] 69.1%

CSc1nc(NC2OCC(O)C(O)C2O)c(C(C)=O)c(=O)n1C (stereo unspecified)
inactive: [1] 3.7% | [2] -7.35% | [3] 8.2% | [4] -1.95% | [5] -33.4% | [6] 4.4%

O=C(O)C1SCCS1
inactive: [1] 15.4% | [2] 14.7% | [3] 19.1% | [4] 21.8% | [5] 22.1% | [6] 12.8%

C/C(=N\NC(=O)C1CCCO1)c1cccc2ccccc12 (stereo unspecified)
inactive: [1] 3.1% | [2] 11.5% | [3] 5.55% | [4] 17% | [5] 3.9% | [6] 3.55%

CCOP(=O)(OCC)C(Cc1ccc(OC)c(OC)c1)N=C(c1ccccc1)c1ccccc1 (stereo unspecified)
inactive: [1] 4.8% | [2] -5.7% | [3] -12.2% | [4] -13.3% | [5] -7.55% | [6] -7.9%

CC(C)(C)NC(=O)NCc1ccc(Cl)c(Cl)c1
inactive: [1] 2.95% | [2] 27.4% | [3] 17.8% | [4] -6.05% | [5] -5.05% | [6] 21.6%

COc1ccc(OC)c(NC(=O)c2ccc(Cl)c(Cl)c2)c1
inactive: [1] -0.5% | [2] 14.3% | [3] 5.45% | [4] -9.25% | [5] 13.6% | [6] 0.85%

CC(C)Oc1c(NCCO)c2cc(Cl)ccc2oc1=O
inactive: [1] -3.5% | [2] 10.9% | [3] 20.5% | [4] -66.2% | [5] -1.1% | [6] -12.1%

COC(=O)N1CCC(Sc2ccccc2)C2(CCSc3ccccc3)CCC=C12 (stereo unspecified)
inactive: [1] -2.2% | [2] -2.95% | [3] 5% | [4] -28.1% | [5] -27.6% | [6] -12.6%

C1CCC(C(C2CCCCC2)C2CCCCC2)CC1
inactive: [1] -16.9% | [2] -0.65% | [3] -8.6% | [4] 28% | [5] -4.3% | [6] -11.3%

Nc1ccc(C(=O)c2ccccc2)cc1Cl
inactive: [1] 60.7% | [2] 35% | [3] 56.4% | [4] 6.75% | [5] 36.2% | [6] 36.1%

CSC(=S)n1nc(-c2cccs2)c(N=Nc2ccc([N+](=O)[O-])cc2)c1C(F)(F)F
inactive: [1] 19.1% | [2] -3.75% | [3] 19.9% | [4] 12.2% | [5] 3.8% | [6] 0.85%

COc1ccc(/C=N/NC=O)cc1OC
inactive: [1] 7.35% | [2] 6.5% | [3] 1.2% | [4] 1.45% | [5] -12.5% | [6] -2.85%

Cc1ccc(S(=O)(=O)C(Cl)(SCl)Sc2ccccc2)cc1 (stereo unspecified)
inactive: [1] 64% | [2] 41.2% | [4] 47.3% | [5] 46.4%
active: [3] 74.9% | [6] 77.9%

C[N+](C)(C)C12CCCCCC1SC2 (stereo unspecified)
inactive: [1] 15.6% | [2] 6.7% | [3] 9.55% | [4] -26.6% | [5] -16.1% | [6] 5.1%

NC(CCCO)C(=O)O (stereo unspecified)
inactive: [1] -21.1% | [2] -6.7% | [3] -24.1% | [4] 8.6% | [5] -26.6% | [6] -26.1%

O=C(O)c1ccc(NC(NC(=O)C(C(F)(F)F)C(F)(F)F)(C(F)(F)F)C(F)(F)F)cc1
inactive: [1] 20.2% | [2] 14.4% | [3] 8.9% | [4] 1.2% | [5] 11.2% | [6] 14.4%

COc1ccc(-c2c(C#N)c(S)n(NS(=O)(=O)c3ccccc3)c(=O)c2C#N)cc1
inactive: [1] 16.8% | [2] 56.7% | [3] 43.7% | [4] -1.5% | [5] 34% | [6] 58%

CCOC(=O)C1CCC2c3[nH]c4ccccc4c3CCN2C1=O (stereo unspecified)
inactive: [1] -25.3% | [2] -39.8% | [3] -8.65% | [4] 1.6% | [5] 31.1% | [6] -20.9%

Clc1ccc(CCc2ccncn2)c(Cl)c1
inactive: [1] 17.5% | [2] 16.1% | [3] 5.7% | [4] 17.7% | [5] 14.7% | [6] 51.6%

CC(C)NC(=O)OCc1c(COC(=O)NC(C)C)n(C)c2c1ccc1ccccc12
active: [1] 89.8% | [2] 84.8% | [3] 83.8% | [4] 84.5% | [5] 87.5% | [6] 85.5%

CCOc1ccc2nc(SCCl)sc2c1
inactive: [1] 6.1% | [2] -2.7% | [3] 7.65% | [4] -14.9% | [5] -35.1% | [6] 2.8%

Cc1ccc(S(=O)(=O)N2CCN(C=S)CC2)cc1
inactive: [1] 22.4% | [2] -30.8% | [3] 14.2% | [4] 3.9% | [5] 23.2% | [6] 26.9%

CCC(C(N)=O)C(N)=O
inactive: [1] -20.1% | [2] -27.9% | [3] -34.5% | [4] 15.8% | [5] -1.3% | [6] -6.1%

O=C(NCc1ccccc1)C(O)c1ccccc1 (stereo unspecified)
inactive: [1] 25.2% | [2] 4.8% | [3] -1.25% | [4] 0.6% | [5] 8.2% | [6] 12.7%

Cc1c(Br)cc(C(=O)O)c(O)c1Br
inactive: [1] -4.95% | [2] 2.05% | [3] 19.6% | [4] -29.2% | [5] -26.6% | [6] 3.05%

C=CCc1cc(C(=O)C(=O)c2cc(CC=C)c(OC(C)=O)c(OC)c2)cc(OC)c1OC(C)=O
inactive: [1] 3.2% | [2] 6.75% | [3] 6.45% | [4] 6.8% | [5] -5.85% | [6] 8.25%

CC1=NC(=O)CNN1C1=NNC2(C(=O)N1)c1ccccc1-c1ccccc12
inactive: [1] -11.1% | [2] -7.3% | [3] -15.2% | [4] 0.85% | [5] -7.3% | [6] -25.1%

CCCCCCCC(=O)OCC(COC(=O)CCCCCCC)OC(=O)CCCCCCC
inactive: [1] 40.8% | [2] 3.6% | [3] 1.6% | [4] -33.5% | [5] 9.55% | [6] 27.1%

— PubChem BioAssay (NCI)
